Records with an inconclusive call do not appear. The source made the active and inactive calls. How the source made its calls: active means hit-call score of the fitted dose curve at least 0.9, where 1 is the maximum; inconclusive means response in the unintended direction; inactive means score below 0.9.
Experiment: CCTE_Shafer_MEA_acute_LDH: CCTE's Lactate Dehydrogenase Assay for Cytotoxicity in the Neural Acute Assay, Shafer Lab (AID 2284086);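 further: active means LDH release rises above DMSO vehicle level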
Protocol: CCTE_Shafer_MEA_acute assay is conducted using Axion Biosystems 48 well microelectrode array (MEA) plates and Maestro recording system. Each well of the MEA plate contains a grid of 16 microelectrodes embedded in the culture surface. Electrically active cells, such as neurons, can be cultured over the electrodes, and electrical activity in these cells can be recorded extracellularly. The spontaneous firing of neurons is captured from each electrode on a microsecond timescale providing both temporally and spatially precise data. […] The CCTE_Shafer_MEA_acute assay uses primary cultures of rat cortical neurons. As these cultures mature over time, neural networks develop functional activity and form cohesive networks in which electrical activity can be highly coordinated. Baseline 40-minute recordings are made on days post-plating 13 or 15, followed by a secondary 40-minute recording after chemical exposure.CCTE_Shafer_MEA_acute_LDH is a component of the CCTE_Shafer_MEA_acute assay. It measures the lactate dehydrogenase enzyme activity using spectrophotometry.Data from the assay component CCTE_Shafer_MEA_acute_LDH was analyzed into 1 assay endpoint. This assay endpoint, CCTE_Shafer_MEA_acute_LDH, was analyzed in the positive analysis fitting direction relative to DMSO as the negative control and baseline of activity. Using a type of viability reporter, gain-of-signal activity can be used to understand cell viability.
Immediately following the 40 min recording in the presence of compounds, 50 uL of media was removed from each well and transferred to a sterile 96-well plate. This was used to determine LDH released from cells during compound exposure using a kit from Promega where absorbance was determined in a Molecular Devices VersaMax plate reader at 490 nm.

Row | Structure (SMILES) | outcome
1 | C#CCOS(=O)OC1CCCCC1Oc1ccc(C(C)(C)C)cc1 (configuration not stated) | inactive
2 | Fc1ccc(Oc2ccnc3cc(Cl)cc(Cl)c23)cc1 | inactive
3 | CCCN(CCC)c1c([N+](=O)[O-])cc(S(N)(=O)=O)cc1[N+](=O)[O-] | inactive
4 | C=CCC1=C(C)[C@@H](OC(=O)[C@@H]2[C@@H](C=C(C)C)C2(C)C)CC1=O | inactive
5 | CO/C=C(/C(=O)OC)c1ccccc1Oc1cc(Oc2ccccc2C#N)ncn1 | inactive
6 | CC(C)(C)c1ccc(CSc2cnn(C(C)(C)C)c(=O)c2Cl)cc1 | inactive
7 | COP(N)(=O)SC (configuration not stated) | inactive
8 | CC(C)Oc1cc(-n2nc(C(C)(C)C)oc2=O)c(Cl)cc1Cl | inactive
9 | CCOP(=S)(OCC)SCn1c(=O)oc2cc(Cl)ccc21 | inactive
10 | CS/C(C)=N/OC(=O)N(C)SN(C)C(=O)O/N=C(\C)SC | inactive
11 | N#CC(CCc1ccc(Cl)cc1)(Cn1cncn1)c1ccccc1 (configuration not stated) | inactive
12 | CCCC1COC(Cn2cncn2)(c2ccc(Cl)cc2Cl)O1 (configuration not stated) | inactive
13 | CC1COC(Cn2cncn2)(c2ccc(Oc3ccc(Cl)cc3)cc2Cl)O1 (configuration not stated) | inactive
14 | COC(=O)N(OC)c1ccccc1COc1ccn(-c2ccc(Cl)cc2)n1 | inactive
15 | CCCCNC(=O)OCC#CI | inactive
16 | Cc1ccc(-c2c(Cl)nc(C#N)n2S(=O)(=O)N(C)C)cc1 | inactive
17 | O=C(O)c1nc(Cl)ccc1Cl | inactive
18 | COP(=S)(OC)Oc1nc(Cl)c(Cl)cc1Cl | inactive
19 | CC(Oc1ccc(Cl)cc1Cl)C(=O)O (configuration not stated) | inactive
20 | N#Cc1nn(-c2c(Cl)cc(C(F)(F)F)cc2Cl)c(N)c1S(=O)C(F)(F)F (configuration not stated) | inactive
21 | COC(=O)C(C)Oc1ccc(Oc2ccc(Cl)cc2Cl)cc1 (configuration not stated) | inactive
22 | C=CCC1=C(C)C(OC(=O)C2C(C=C(C)C)C2(C)C)CC1=O (configuration not stated) | inactive
